An excerpt weighted towards active compounds, which were near 18% of everything screened.
IL-1B inflam inh: qHTS for Inhibitors of Inflammasome Signaling: IL-1-beta AlphaLISA Primary Screen. 360,000 tested, 4.7% active. THP-1 LPS/ATP IL-1B secretion, AlphaLISA, 16 h; active compounds read low. AID 743279, 2014. activity change, % at 57.5 µM; in the data active = activity change below about -50%; inconclusive = mostly about -30% to -49%
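THP-1 cells pretreated 1 hr with compounds (up to 57.5 uM final), then stimulated with LPS (250 ng/mL final) plus ATP (1.25 mM final); secreted IL-1B measured by AlphaLISA after 16 hr, decreased signal indicating inhibition.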
Six1-Eya2 blk: qHTS Assay for Inhibitors of the Six1/Eya2 Interaction | Homeobox protein SIX1 (Homo sapiens) + Protein phosphatase EYA2 (Homo sapiens), … | AlphaScreen GST-Six1/His-Eya2 binding, biochemical; active compounds read low | activity change, % (no concentration beside the values) | 360,000 tested, 0.56% active | AID 651725, 2012; in the data active = activity change below about -65%; inconclusive = mostly about -30% to -63%
Target sequence (O00167 whole entry, looked up): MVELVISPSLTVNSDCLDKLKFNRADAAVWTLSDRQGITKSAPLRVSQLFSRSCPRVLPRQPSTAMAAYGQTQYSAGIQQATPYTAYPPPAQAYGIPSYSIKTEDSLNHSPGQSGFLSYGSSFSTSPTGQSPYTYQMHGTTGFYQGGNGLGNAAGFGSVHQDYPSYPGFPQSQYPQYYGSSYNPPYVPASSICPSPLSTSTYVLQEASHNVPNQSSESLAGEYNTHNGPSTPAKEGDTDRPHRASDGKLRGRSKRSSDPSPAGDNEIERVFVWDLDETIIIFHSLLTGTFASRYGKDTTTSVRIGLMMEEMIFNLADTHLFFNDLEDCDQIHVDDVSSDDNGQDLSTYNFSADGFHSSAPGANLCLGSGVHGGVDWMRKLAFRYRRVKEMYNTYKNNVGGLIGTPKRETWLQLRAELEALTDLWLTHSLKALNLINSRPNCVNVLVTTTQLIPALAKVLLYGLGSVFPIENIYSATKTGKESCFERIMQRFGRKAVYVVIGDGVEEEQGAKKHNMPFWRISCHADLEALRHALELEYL
Target sequence (Q15475 whole entry, looked up): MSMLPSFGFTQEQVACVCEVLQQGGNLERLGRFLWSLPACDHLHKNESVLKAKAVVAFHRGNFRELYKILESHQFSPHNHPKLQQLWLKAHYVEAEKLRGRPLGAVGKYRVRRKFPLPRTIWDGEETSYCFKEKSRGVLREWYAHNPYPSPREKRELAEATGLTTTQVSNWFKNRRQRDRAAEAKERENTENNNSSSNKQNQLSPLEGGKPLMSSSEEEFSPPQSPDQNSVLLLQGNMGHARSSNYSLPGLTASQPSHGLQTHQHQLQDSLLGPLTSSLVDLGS
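AlphaScreen with GST-Six1 and His-Eya2 (5X mix: 250 nM and 500 nM), glutathione donor and nickel acceptor beads; buffer 50 mM Tris pH 8.0, 300 mM NaCl, 1 mM TCEP; 1 h at 37 C in the dark.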
TDP1 cell CPT: qHTS for Inhibitors of human tyrosyl-DNA phosphodiesterase 1 (TDP1): qHTS in cells in presence of CPT; 420,000 tested, 12% active; Potency, µM (doses to about 46.2 µM), for the others: at the top dose activity change, negative = growth inhibition, most hits filed as inhibitors; chicken DT40 Tdp1-/-;hTDP1 cells + 20 nM CPT, ATP luminescence, 48 h; AID 686979, 2013; note: potency is the fitted concentration of half-maximal effect; nearly all actives have a fitted effect of over 55% in size
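Chicken DT40 Tdp1-/- cells complemented with human TDP1, 400 cells/well, exposed to compounds plus 20 nM camptothecin for at least 48 h at 37 C; viability read as ATP content by CellTiter-Glo luminescence.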
DT40 TDP1 no CPT: qHTS for Inhibitors of human tyrosyl-DNA phosphodiesterase 1 (TDP1): qHTS in cells in absence of CPT. Potency, µM (series often up to 46.2 µM), for the others: at the highest dose activity change, negative = growth inhibition, most hits filed as inhibitors. DT40 Tdp1-/- hTDP1 cells, no CPT, ATP luminescence, 48 h. 420,000 tested, 15% active; note: potency is the fitted concentration of half-maximal effect; nearly all actives have a fitted effect of over 55% in size
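Chicken DT40 Tdp1-/- cells complemented with human TDP1, screened without camptothecin (DMSO vehicle only), 400 cells/well. Compounds pin-transferred, cells incubated at 37 °C for at least 48 hr. Growth read as ATP-dependent luminescence (CellTiter-Glo, 30 min at RT).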
TDP1 inh: qHTS Assay for Inhibitors of Tyrosyl-DNA Phosphodiesterase (TDP1); Potency, µM (series often up to 130 µM), for inactives: at the top dose activity change, negative = inhibition, usual class: inhibitors; 350,000 tested, 0.28% active; recombinant TDP1, AlphaScreen DNA substrate cleavage; Tyrosyl-DNA phosphodiesterase 1 (Homo sapiens), Q9NUW8; AID 485290, 2010; note: potency is the fitted concentration of half-maximal effect; nearly all actives have a fitted effect of over 40% in size
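Compounds were preincubated with Tdp1 (1 nM final) for 15 min at room temperature before substrate (15 nM final) started a 5 min reaction; beads (10 ug/ml final) were then added for 10 min before AlphaScreen detection.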
CtBP-E1A inh: qHTS Assay for Inhibitors of the CtBP/E1A Interaction; AID 651724, 2012; activity change, % (concentration not given with the values); AlphaScreen GST-E1A/His-CtBP binding, 1536-well; active compounds read low; 340,000 tested, 0.49% active; in the data active = activity change below about -65%; inconclusive = mostly about -30% to -63%
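AlphaScreen with 125 nM GST-E1A and 125 nM His-CtBP (5X stocks) in Tris pH 8.0, 300 mM NaCl, BSA, Tween 20, TCEP. Compounds preincubated 2 h at 37 deg C, then glutathione donor/nickel acceptor beads added for 1 h at 37 deg C in dark.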
Numbers without * were called inactive; u = inconclusive; x = no result given; [ ] = remark or other dose. Unless noted, calls come from the whole dose curve; as a rule, active = well fitted curve in the direction sought with a large enough effect; inconclusive = small, poorly fitted or top-dose-only effect, or another doubt; inactive = no such curve, though single readings can be large; an effect the other way counts as inactive or inconclusive. % is set by controls: 0 for no effect and ±100 for the full control effect.

SMILES | IL-1B inflam inh | Six1-Eya2 blk | TDP1 cell CPT | DT40 TDP1 no CPT | TDP1 inh | CtBP-E1A inh
O=C1C2C3CC(C(Br)C3Br)C2C(=O)N1c1ccccn1 (stereo not drawn) | 2 | 5 | -13% | -10% | -1% | 2
O=C(COC(=O)c1ccc(Br)o1)NCc1ccco1 | 5 | -9 | 0% | -23% | x | 0
O=C(CCC1N=C2c3ccccc3N=C(SCc3ccc(F)cc3)N2C1=O)NCc1cccs1 (stereo not drawn) | x | x | 1% | -7% | 5% | x
Cc1ccccc1OCCSc1nc2ccc(NC(=O)c3ccccc3)cc2s1 | x | x | -70% | u | -1% | x
CCn1c(SC(C)C(=O)Nc2ccc(N3CCOCC3)cc2)nnc1C1CC1 (stereo not drawn) | 1 | 0 | -11% | 21% | -1% | -2
Cc1ccc(NC(=O)c2c(N3CCCC3=O)c3cc(C)ccc3n2C)c(C)c1 | x | x | x | x | 6% | x
Cc1ccc(-n2c(C)cc(/C=N/NC(=O)CN(c3ccc(C)cc3C)S(C)(=O)=O)c2C)cc1 | u | -28 | u | 21µM* | 11% | -24
COc1ccc(/C=C/c2nc3ccccc3n2Cc2ccccc2OC)cc1 | -201* | 31 | 7.3µM* | 8.2µM* | -5% | 27
O=C1C2CCC(C(O)C2)N1Cc1ccccc1 (stereo not drawn) | 1 | 4 | 7% | -2% | 4% | 4
CN1CCN(S(=O)(=O)c2ccc(F)cc2)CC1 | -5 | 11 | -9% | -4% | x | -5
O=c1[nH]c2ccc(N/C(=N/S(=O)(=O)c3ccccc3)c3ccccc3)cc2[nH]1 | -2 | u | -30% | -27% | -2% | -1
c1ccc2c(c1)CCN(C1=Nc3cccc4cccc1c34)C2 | -91* | -20 | u | u | 10% | -27
O=C(NC1CC1)C1=C[C@@H](C2CCCCC2)C[C@@H](OCc2ccc(CO)cc2)O1 | 18 | -2 | u | u | 4% | 1
CCN(CC)CCNC(=O)c1ccc2c(c1)NC(=O)C(CS(=O)(=O)Cc1ccc(F)cc1Cl)N2 (stereo not drawn) | x | x | 18µM* | u | 7% | x
Cc1ccc(C(=O)NCC(c2ccc3c(c2)OCO3)N2CCN(c3ccc(F)cc3)CC2)cc1 (stereo not drawn) | x | x | 2.9µM* | 1.5µM* | 10% | x
CC(=O)COc1ccc2c(-c3ccccc3)cc(=O)oc2c1C | -1 | 25 | 0% | u | x | -15
COc1ccccc1N(Cc1ccccc1)S(=O)(=O)c1cccc(C(=O)Nc2cc(C)ccn2)c1 | u | -8 | u | 26µM* | 2% | 0
CC(C)(C)C(=O)NC(Nc1cccc2cccnc12)C(Cl)(Cl)Cl (stereo not drawn) | 28 | -25 | u | 16µM* | 3% | u
Cn1c(-c2ccc(F)cc2)cnc1NCc1ccc(C#N)cc1 | -15 | -1 | u | 16µM* | 2% | -15
COc1ccc(NC(=O)CSc2ncnc3c2sc2ccccc23)c(OC)c1 | 10 | 2 | u | u | -7% | -8
COc1cc(/C=C/[N+](=O)[O-])ccc1OCc1cccc(C(=O)O)c1 | -97* | -76* | 16µM* | 16µM* | x | 2
CC(C)CS(=O)(=O)c1oc(-c2ccc(F)cc2)nc1S(=O)(=O)c1ccccc1 | x | x | 0.41µM* | 0.46µM* | 2% | x
CC[C@@H](C)[C@H](NC(=O)OC(C)(C)C)c1nnc(S(=O)(=O)Cc2cc(C)ccc2C)o1 | 0 | -1 | 1.3µM* | 2.3µM* | -1% | 1
O=C(Nc1ccc(-c2cccc(F)c2)cc1)C1CCCN(Cc2ccccn2)C1 (stereo not drawn) | u | -10 | 21µM* | 23µM* | 5%[56.1 µM] | -6
Cc1cccc(S(=O)(=O)N2CCCc3ccccc32)c1 | 34 | 20 | 26µM* | u | x | 31
SMILES | IL-1B inflam inh | Six1-Eya2 blk | TDP1 cell CPT | DT40 TDP1 no CPT | TDP1 inh | CtBP-E1A inh
Cc1ccc(-c2nnc(Oc3cccc(C)c3)c3ccccc23)cc1 | -75* | 3 | u | u | 3% | -9
Cc1ccc(Cl)cc1N1CCN(C(=O)Cc2cn(C)c3ccccc23)CC1 | -30 | -28 | u | u | 5% | -17
C=C1C(O)C[C@H]2C(=C)CCC3[C@H](OC(=O)[C@]3(O)CO)[C@@H]12 (stereo partly drawn) | -6 | 3 | -2% | 22% | -3% | 0
O=C(Nn1cnnc1)c1csc2ccccc12 | 12 | 5 | -1% | -8% | 1% | 7
O/N=C(/c1ccccc1)c1cc2cc(Br)cc(Br)c2o1 | -85* | 11 | -18% | u | x | -25
O=S(=O)(c1cccc(-c2csc(N/N=C/c3ccco3)n2)c1)N1CCOCC1 | -72* | 1 | 16µM* | 13µM* | 10% | -22
CCC(Sc1nc2ccsc2c(=O)n1Cc1ccc(C(=O)O)cc1)C(=O)Nc1cccc(OC)c1 (stereo not drawn) | 5 | -6 | -29% | u | x | -5
Cc1cccc(-n2ccnc2SCC(=O)Nc2nnc(C)s2)c1 | -11 | -3 | u | 15µM* | 7% | 0
Cc1cccc(-c2nc3c4ccccc4n(Cc4cccc(Cl)c4)c(=O)n3n2)c1 | x | x | 21µM* | 10µM* | 6% | x
COc1ccc(CC(NC(C)=O)C(=O)N2CCN(C(=O)Nc3cccc(F)c3)CC2)cc1OC (stereo not drawn) | -1 | -1 | 1% | 4% | -3% | x
Cc1ccc(-c2nnc(C)c(N3CCOCC3)n2)cc1 | -18 | -9 | -27% | u | 2% | 0
COc1ccc(CNC(=O)c2cc(-c3cc(C)cc(C)c3O)n[nH]2)cc1 | -68* | -9 | u | u | 8% | -15
CC1CCC(NC(=O)C2CCN(S(=O)(=O)c3ccc4nc5c(c(C(=O)O)c4c3)CC(C)CC5)CC2)CC1 (stereo not drawn) | 12 | -5 | -8% | 9% | 5% | x
Cc1occc1C(=O)N(C)CC1CCCN(CCc2ccc(Cl)cc2)C1 (stereo not drawn) | -22 | -3 | u | 21µM* | x | -6
Cc1cccc(Nc2nc(-c3c(C)nc4ccccn34)cs2)c1 | -96* | -17 | 13µM* | 11µM* | 9% | 14
COC(=O)c1ccccc1S(=O)(=O)NC(=O)c1ccccc1 | -15 | 10 | -23% | -22% | -1%[56.1 µM] | 5
Cc1ccccc1NC(=O)Cc1nnc(SCC(=O)N2CCOCC2)n1C | 9 | 1 | 10% | -6% | 1% | 9
O=C(CSc1nc(C2CCCCC2)nc2ccccc12)N1CCCC1 | -81* | -3 | u | u | 11% | 8
CC(CCC(=O)O)C1CC[C@H]2C3CCC4CC(=O)CCC4(C)[C@H]3CC(=O)C12C (stereo partly drawn) | -13 | 0 | -2% | 6% | x | -4

Compound activity: PubChem BioAssay, National Center for Advancing Translational Sciences (NCATS)
